According to PubChem BioAssay AID1403 (National Center for Advancing Translational Sciences (NCATS), 2008):
Inconclusive results are not listed. The source made the active and inactive calls. Calls come from the whole dose curve; as a rule, active = well fitted curve in the direction sought with a large enough effect in the signal ratio; inconclusive = small, poorly fitted or top-dose-only effect, or a change in a side signal; inactive = no such curve, though single readings can be large or run the other way; the % refers to the signal ratio.

Target: Follicle-stimulating hormone receptor (Homo sapiens) (UniProt P23945)
Experiment: Counterscreen for Agonists of Thyroid Stimulating Hormone Receptor: HTRF Activity in a Follicle Stimulating Hormone Receptor Cell Line
Conditions: HEK293-FSHR cells, 30 min; series mostly up to 91.7 µM
Description: NIH Chemical Genomics Center [NCGC] NIH Molecular Libraries Screening Centers Network [MLSCN] MLSCN Grant: 1 X01 MH080680-01 PI Name: Dr. Marvin Gershengorn, NIH NCGC Assay Overview: Confirmation of Thyroid Stimulating Hormone Receptor Agonists TSH is an alpha/beta heterodimeric glycoprotein hormone secreted from the anterior pituitary gland which belongs to the glycoprotein hormone family. The actions of TSH are mediated by a seven-transmembrane receptor, which upon TSH binding couples preferentially to the G-alpha (s) protein (Gs), resulting in activation of adenylate cyclase and increase in cyclic adenosine 3', 5' monophosphate (cAMP). The TSH receptor (THSR) is mainly expressed in thyroid follicular cells and regulates their growth and function. […] In order to confirm specificity of the compounds to the TSHR, a confirmatory assay was conducted on a similar family member, the Follicle Stimulating Hormone (FSH) receptor, transfected into a HEK 293 cell line, using an orthogonal detection technology to measure cAMP stimulation: antibody-based Homogeneous Time Resolved Fluorescence (HTRF).
NCGC Assay Protocol Summary: Homogeneous Time Resolved Fluorescence (HTRF) cAMP Assay. […] Plates were measured using the Envision plate reader (PerkinElmer, Boston, MA) with excitation at 330 nm and emissions of 615 nm and 660 nm. […]

Row | SMILES | outcome
1 | C=CCN1C(=O)C2(C(C(=O)OC)=C(N)Oc3c2c(=O)oc2ccccc32)c2ccccc21 (configuration not stated) | inactive
2 | CCOC(=O)C1=C(N)Oc2c(c(=O)oc3ccccc23)C12C(=O)N(C)c1ccccc12 (configuration not stated) | inactive
